This is an account of results in PubChem BioAssay AID449762 (Southern Research Specialized Biocontainment Screening …, 2010).

Each structure is given as a SMILES string. Among all 330,000 compounds or so, about 1,900 (0.58%) were called active. Not shown: some 4% with an inconclusive outcome. No stated cut-off is given here; in the data, inconclusive means inhibition above about 70% without an active follow-up result; inactive means below that. A selection follows. Results with a measured potency or affinity are listed apart.

This assay is described as follows: M. tuberculosis growth inhibition, HTS (AID 449762).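 Further: bacterial growth assessed after seven days of incubation.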 The following applies: M. tuberculosis H37Rv growth inhibition, 7H9 media; at 25 µM; stronger effect = higher value.
In general, inhibition refers to the drop in the measured response relative to a control, in per cent. Take `Cc1nc2ccc(NC(=O)N3CCN(c4ccccn4)CC3)cc2s1`: the inhibition was -4.34% (inactive).
On to `O=C(O)c1ccc(N=NN2CCCC2)cc1`, for which the inhibition is -3.03% (inactive).
Next, `CNC(=O)c1cc2c(s1)CCCCCC2`: -5.87% (inactive); `CC1CCc2sc(C(=O)NC3CCCCC3)cc2C1` (stereo not given): -9.17% (inactive); `Nc1cccc(-c2ccc(CO)o2)c1`: 10.1% (inactive).
Turning to `NC(=O)C1CCN(CC(=O)N2N=CCC2c2ccccc2)CC1` (stereo not given), the inhibition is -1.72% (inactive).
For the compound `CCC(=O)N1CCc2cc(S(=O)(=O)N3CCCC3)ccc21`, the inhibition is -9.42% (inactive).
As for `Cc1occc1C(=O)NN=C1C2CC3CC(C2)CC1C3`, the inhibition was -8.34% (inactive).
With `COc1ccc2[nH]c3c(N4CC(C)OC(C)C4)ncnc3c2c1` (stereo not given), the inhibition is -0.53% (inactive).
`Cc1ccc2c(c1)[nH]c1c(N3CCN(Cc4ccccc4)CC3)ncnc12`: the inhibition is 3.28% (inactive).
Next, `COc1ccc(N2CCN(c3ncnc4c3[nH]c3ccccc34)CC2)cc1`: -0.78% (inactive); `COc1cc2[nH]c3c(N4CCN(c5ccc(Cl)cc5)CC4)ncnc3c2cc1OC`: -5.15% (inactive).
Take `Cc1ccc2[nH]c3c(N4CCOCC4)ncnc3c2c1`: the inhibition is -3.57% (inactive).
On to `COc1cc2[nH]c3c(N4CCC(C(N)=O)CC4)ncnc3c2cc1OC`, for which the inhibition is 6.79% (inactive).
For `O=C(COC(=O)c1ccccc1NS(=O)(=O)c1cccs1)NC1CCCCC1`, the inhibition is 4.13% (inactive).
Regarding `CCCCOc1ccc(C(=O)NCC(=O)NC2CCC(C)CC2)cc1` (stereo not given), the inhibition was 9.03% (inactive).
On to `Cc1c(NC(=O)Nc2ccc(C(C)(C)C)cc2)c(=O)n(-c2ccccc2)n1C`, for which the inhibition is 1.52% (inactive).
`Cc1cc(NC(=O)C(C)C)ncc1NC(=O)c1ccco1`: the inhibition is 4% (inactive).
As to `Cn1c(SCc2ccccn2)nnc1-c1cnccn1`, the inhibition is -3.38% (inactive).
Regarding `O=S(=O)(Nc1ccccc1N1CCOCC1)c1c(F)cc(F)cc1Br`, the inhibition was -10.8% (inactive).
`CCN(C[C@H]1N[C@@](Cc2ccccc2)(C(=O)OC)[C@H]2C(=O)N(Cc3ccccc3)C(=O)[C@@H]12)C(=O)Nc1ccc(F)cc1`: the inhibition is 3.17% (inactive).
With `CCN(C[C@H]1N[C@@](CC)(C(=O)OC)[C@H]2C(=O)N(Cc3ccccc3)C(=O)[C@@H]12)C(=O)Nc1ccc(C(F)(F)F)cc1`, the inhibition was -6.29% (inactive).
For `COc1ccc(CNC(=O)/C=C/c2ccc(OCCCF)cc2)cc1` the value was 0.02% (inactive).
`O=C(/C=C/c1ccc(OCCCF)cc1)Nc1ccnc(-c2cccnc2)n1`: the inhibition is -3.34% (inactive).
Take `CC(C)(C)NC(=O)C(=O)NNC(=O)c1ccco1`: the inhibition was -5.31% (inactive).
Regarding `Cc1ccccc1N(CC(=O)NCc1ccncc1)S(C)(=O)=O`, the inhibition was 1.64% (inactive).
In the case of `CSc1ccc(C(=O)C2CCCN(C(=O)c3nonc3C)C2)cc1` (stereo not given), the inhibition was 12.6% (inactive).
For `CSc1ccc(C(=O)C2CCCN(C(=O)c3ccc4c(c3)OCO4)C2)cc1` (stereo not given) the value was 1.02% (inactive).
Consider `Cc1ccc(Cn2c([N+](=O)[O-])cnc2C)cc1`, for which the inhibition was 2.64% (inactive).
Consider `Cc1ccc(S(=O)(=O)N(C)CC(=O)Nc2ccc3c(c2)OCO3)cc1`, for which the inhibition is -3.43% (inactive).
In the case of `Cc1ccc(C(=O)OCN2C(=O)c3ccccc3C2=O)c(O)c1`, the inhibition is 2.23% (inactive).
In the case of `COc1ccccc1NC(=O)C12CC3CC(C1)CC(c1ccc(C)cc1)(C3)C2`, the inhibition was -6.68% (inactive).
On to `CNC(=O)C12CC3CC(C1)CC(c1ccc(C)cc1)(C3)C2`, for which the inhibition is 5.19% (inactive).
Regarding `COCC1CCN(Cc2nc(Cc3ccccc3Cl)no2)CC1`, the inhibition is 4.51% (inactive).
On to `COC(=O)Cn1c(=NC(=O)C(C)(C)C)sc2c(C)cc(C)cc21`, for which the inhibition is -0.87% (inactive).
Take `CC[C@]1(c2ccccc2C)ON(c2ccccc2C(F)(F)F)C1=O`: the inhibition is 0.115% (inactive).
In the case of `CC(C)C[C@]1(c2ccccc2)ON(c2ccccc2C(F)(F)F)C1=O`, the inhibition is -1.86% (inactive).
On to `CN1CCN(CCCNC(=O)CCCOc2cc(=O)n(C)c3ccccc23)CC1`, for which the inhibition was -3.75% (inactive).
Next, `CCCCCCCN1C(N(C)C)=NC[C@@H]1Cc1ccccc1`: 1.63% (inactive); `Cc1cccc(-n2ccc(=O)c(C(=O)Nc3ccc(S(=O)(=O)Nc4nccc(C)n4)cc3)n2)c1`: 6.8% (inactive); `CCOC(=O)c1cccc(NS(=O)(=O)c2c(C)[nH]c(C)c2C(=O)N2CCCC2)c1`: 12.7% (inactive).
For `COC(=O)/C(C#N)=C/c1ccc(-c2ccc(S(N)(=O)=O)cc2)o1`, the inhibition is -0.94% (inactive).
As for `Cc1cc(NC(=O)/C(C#N)=C/c2ccc(-c3ccc(SC(F)F)cc3)o2)n(-c2ccccc2)n1`, the inhibition is 4.12% (inactive).
`C=CCn1c(O)c(C(C)=Nc2cccc(C(=O)O)c2)c(=O)[nH]c1=O`: the inhibition is -1.56% (inactive).
As for `Cc1cc(C(=O)NNC(=O)c2sccc2C)c(C)o1`, the inhibition was -4.39% (inactive).
As for `CCN1CCN(C(c2cccs2)C(C)NS(=O)(=O)c2ccc(Br)cc2)CC1` (stereo not given), the inhibition is -2.6% (inactive).
In the case of `O=C(Nc1nccs1)c1ccc(S(=O)(=O)N2CCCCC2)cc1`, the inhibition is -7.33% (inactive).
On to `CSCCC(NC(=O)COc1ccccc1)C(=O)NCCOc1ccc(C)cc1` (stereo not given), for which the inhibition was 1.39% (inactive).
As for `COc1ccc(OC)c(S(=O)(=O)Nc2cc3c4c(c2)CCC(=O)N4CCC3)c1`, the inhibition is -8.72% (inactive).
Regarding `Cc1cc(C(=O)CCl)c(C)n1-c1c(C)n(C)n(-c2ccccc2)c1=O`, the inhibition was 64.9% (inactive).
As for `CC(=O)c1c(C(C)=O)c(C)n(-c2cccc([N+](=O)[O-])c2)c1C`, the inhibition was 4.11% (inactive).
As to `N#CCCCCn1c(-c2cncs2)nc2ccccc21`, the inhibition was -10.4% (inactive).
Consider `Oc1ccc(C=NCCc2ccccc2)cc1`, for which the inhibition is 0.33% (inactive).
For `CCSc1nc2ccccc2n1Cc1cccc([N+](=O)[O-])c1` the value was -1.33% (inactive).
For the compound `Cc1ccc(OC(=O)c2ccc(C)c(C)c2)cn1`, the inhibition was 38.4% (inactive).
For the compound `CCCCOc1ccc(C(=O)Oc2cccnc2)cc1`, the inhibition was 50% (inactive).
Next, `CO/N=C/C(C#N)=C/c1ccc(OC)c(OC)c1`: 2.72% (inactive); `CCCCn1c2ccccc2c2cc(CC(N)=O)ccc21`: 2.07% (inactive); `O=C(CCC(=O)OCc1ccc(Br)cc1)Nc1ccccc1`: -10.8% (inactive).
Next, `O=C(CNC(=O)c1ccco1)OCc1ccc(C(=O)c2ccccc2)cc1`: 14.1% (inactive).
Regarding `COc1ccc(CCNC(=O)c2ccc(Cl)cc2)cc1`, the inhibition is 15.5% (inactive).
Consider `COc1ccc(NC(=O)CCC(=O)OCc2ccc(C(=O)Oc3ccc(Cl)cc3)cc2)cc1`, for which the inhibition is -10.2% (inactive).
With `COc1ccc(C(=O)NCC(=O)NCC(=O)OCc2ccc(Cl)cc2)cc1`, the inhibition was 8.99% (inactive).
For `O=C(CNC(=O)c1ccco1)NCC(=O)OCc1ccc(C(=O)Oc2ccc(Cl)cc2)cc1`, the inhibition was -2.15% (inactive).
In the case of `O=C1CN(C(=O)CSc2ccc(-c3ccc(F)cc3)nn2)c2ccccc2N1`, the inhibition was -6.46% (inactive).
Consider `Cc1ccnc(N=Cc2nc(-c3ccccc3Br)oc2O)c1`, for which the inhibition is 2.41% (inactive).
Take `Cc1nc(CCNC(=O)c2cc(COc3ccc(F)cc3Cl)on2)sc1C`: the inhibition is 12.2% (inactive).
On to `COc1ccc(-c2nc3c(c(=O)[nH]c(=O)n3Cc3ccccc3)n2CCO)cc1`, for which the inhibition was -6.32% (inactive).
With `CCCOc1ccc(-c2nc3c(c(=O)[nH]c(=O)n3Cc3ccccc3)n2CCO)cc1OCC`, the inhibition was -0.79% (inactive).
Consider `CC(C)c1nc2ccc(Br)cn2c1NC1CCCC1`, for which the inhibition is -4.28% (inactive).
Regarding `CC(Sc1nnc(N)s1)C(=O)NNC(=O)c1cccc(Cl)c1` (stereo not given), the inhibition is 0.75% (inactive).
As to `CC1(C)C=Cc2c(ccc3c2OC[C@H](c2ccc(O)cc2O)C3)O1`, the inhibition is 9.89% (inactive).
On to `CC1(C)C=Cc2c(ccc3c2OC[C@@H](c2ccc(O)cc2O)C3)O1`, for which the inhibition was 4.54% (inactive).
For `CC1Cc2ccccc2N1C(=S)NC1CCCC1` (stereo not given), the inhibition is -1.79% (inactive).
For `COc1cccc(C(=O)NC(=S)N2c3ccccc3CC2C)c1OC` (stereo not given), the inhibition is -5.31% (inactive).
As to `O=C(Nc1ccccc1N1CCCCC1)c1cccc(Cl)c1`, the inhibition is 8.39% (inactive).
In the case of `CCC(C)c1ccc(S(=O)(=O)N2CCN(CC(O)CN3CCOCC3)CC2)cc1` (stereo not given), the inhibition is -16.5% (inactive).
Regarding `CCCOc1ccc(-c2cn3ccccc3n2)cc1[N+](=O)[O-]`, the inhibition was 2.24% (inactive).
As for `COc1ccc2c(c1)C(=O)/C(=C/C=C/c1ccccc1)CC2`, the inhibition is 6.15% (inactive).
Regarding `COc1ccc2c(c1)CC/C(=C/c1cc(OC)c(OC)c(OC)c1)C2=O`, the inhibition is 50% (inactive).
Take `CC1CCCN(CCCNC(=O)c2ccc(NC(=O)C3=CSCCO3)cc2)C1` (stereo not given): the inhibition is -0.6% (inactive).
`O=C(Nc1ccc(C(=O)NCCCN2CCN(c3ccccc3)CC2)cc1)C1=CSCCO1`: the inhibition is 4.06% (inactive).
In the case of `CC(=O)Nc1ccc(NC(=O)CCCSc2nc3ccccc3s2)cc1`, the inhibition is 0.37% (inactive).
`COCC(C)n1c(-c2ccc3c(c2)NC(=O)CO3)csc1=Nc1ccc(OC(F)F)cc1` (stereo not given): the inhibition was 5.17% (inactive).
Turning to `COCCN=c1scc(-c2ccc3c(c2)NC(=O)CO3)n1/N=C(\C)c1ccc(O)cc1`, the inhibition was 6.92% (inactive).
For `CC(=O)N1CCN(S(=O)(=O)c2cccc(C(=O)NC3CCCC3)c2)CC1` the value was -8.08% (inactive); for `O=C(Nc1ccccc1C1CC1)c1cccs1`, -3.36% (inactive); for `CCc1cccc2c(C(=O)CN3C(=O)NC4(CCCCCC4)C3=O)c[nH]c12`, -3.22% (inactive).
Consider `CN(Cc1cn(C)nc1-c1ccc(Oc2ccccc2)cc1)CC1COCCO1` (stereo not given), for which the inhibition was 8.39% (inactive).
For `O=C(NCc1cccnc1)c1ccc(Cl)c(Cl)c1` the value was 3.71% (inactive).
On to `O=C(CN1C(=O)/C(=C/c2ccccc2F)Sc2ccccc21)NCc1cccnc1`, for which the inhibition is 14.8% (inactive).
As for `CC(C)CCNC(=O)Cc1csc(-c2ccccc2)n1`, the inhibition is -12% (inactive).
For `COc1ccc(CC(NC(C)=O)C(=O)NC2CCN(c3c4c(nc5ncnn35)CCC4)CC2)cc1` (stereo not given), the inhibition was -5.34% (inactive).
On to `CC(=O)NC(C)c1ccc(Cl)c(Cl)c1` (stereo not given), for which the inhibition was 7.59% (inactive).
For `Cc1ccc(OCC(=O)NC(C)c2ccc(Cl)c(Cl)c2)c([N+](=O)[O-])n1` (stereo not given) the value was -3.43% (inactive).
